The values below come from PubChem BioAssay (NCATS).

Assay [1] can be described thus: qHTS for Inhibitors of the Functional Ribonucleoprotein Complex (vRNP) of Lassa (LASV) Arenavirus: LASV Primary Screen - GLuc reporter signal (AID 1347082; calls by dose curve; tested in HEK293 reporter line; further: nearly all actives have a fitted effect of over 60% in size). In general terms: Quantitative high-throughput screening tests each substance at several concentrations.
Assay [2] can be described thus: qHTS for Inhibitors of the Functional Ribonucleoprotein Complex (vRNP) of Lassa (LASV) Arenavirus: Viability assay - alamar blue signal for LASV Primary Screen (AID 1347083; calls by dose curve; tested in HEK293 reporter line; further: nearly all actives have a fitted effect of over 80% in size).
A short description of assay [3]: qHTS for Inhibitors of the Functional Ribonucleoprotein Complex (vRNP) of Lymphocytic Choriomeningitis Arenaviruses (LCMV): Viability assay - alamar blue signal for LCMV Primary Screen (AID 1347085; calls by dose curve; tested in HEK293 reporter line; further: nearly all actives have a fitted effect of over 80% in size).
The target in assay [4] is Nucleoprotein (Lymphocytic choriomeningitis virus (strain Armstrong)) (UniProt P09992). Briefly: qHTS for Inhibitors of the Functional Ribonucleoprotein Complex (vRNP) of Lymphocytic Choriomeningitis Arenaviruses (LCMV): LCMV Primary Screen - GLuc reporter signal (AID 1347086). Further: nearly all actives have a fitted effect of over 70% in size.

Each structure is given as a SMILES string. “And” between values parts separate entries of the source, which are not always exact repeats. Identical values can stand only once. Records with an inconclusive call do not appear. The source made the active and inactive calls. Unless noted, the call rests on the fitted dose curve.
Potency means the concentration at half of the fitted maximal effect.

Nucleoprotein (Lymphocytic choriomeningitis virus (strain Armstrong)), sequence (P09992 whole entry, looked up): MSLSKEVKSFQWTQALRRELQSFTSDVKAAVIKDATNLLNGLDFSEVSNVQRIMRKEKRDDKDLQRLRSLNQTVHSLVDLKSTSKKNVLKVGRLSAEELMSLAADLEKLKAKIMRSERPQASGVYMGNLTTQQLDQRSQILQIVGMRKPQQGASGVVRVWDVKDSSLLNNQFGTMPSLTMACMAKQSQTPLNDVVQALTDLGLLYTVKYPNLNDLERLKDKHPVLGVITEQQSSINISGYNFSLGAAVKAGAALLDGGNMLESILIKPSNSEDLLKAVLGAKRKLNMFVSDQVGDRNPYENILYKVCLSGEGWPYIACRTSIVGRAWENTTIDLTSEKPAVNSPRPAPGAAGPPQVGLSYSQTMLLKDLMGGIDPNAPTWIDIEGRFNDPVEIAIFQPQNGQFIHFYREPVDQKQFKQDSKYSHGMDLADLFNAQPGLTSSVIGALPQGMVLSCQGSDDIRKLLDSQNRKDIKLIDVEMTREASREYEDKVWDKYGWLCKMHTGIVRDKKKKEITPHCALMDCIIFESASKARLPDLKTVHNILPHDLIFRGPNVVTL

On to `CCCc1cc(=O)[nH]c(=S)[nH]1`, for which the Potency entry in assay [1], in assay [2], in assay [3] and in assay [4] was “inactive” each time.

Regarding `CC[C@@H]([C@H](C)O)n1ncn(-c2ccc(N3CCN(c4ccc(OC[C@@H]5CO[C@@](Cn6cncn6)(c6ccc(F)cc6F)C5)cc4)CC3)cc2)c1=O`, the Potency entry in assay [1], in assay [2], in assay [3] and in assay [4] was “inactive” throughout.

For the compound `Nc1nc2c(ncn2COCCO)c(=O)[nH]1`, the Potency result in assay [1], in assay [2], in assay [3] and in assay [4] was “inactive” throughout.

As for `CCN(CC)C(=S)SSC(=S)N(CC)CC`, the Potency in assay [1] was 193 nM (active); in assay [2], 0.122 µM (active); in assay [3], 863 nM (active); in assay [4] it was 193 nM (active).

For `CN1CCc2cccc3c2[C@H]1Cc1ccc(O)c(O)c1-3`, the Potency entry in assay [1], in assay [2], in assay [3] and in assay [4] was “inactive” in each case.

For `O=C(CCCCCCC(=O)Nc1ccccc1)NO`, the Potency entry in assay [1] and in assay [4] was “inactive” each time. Besides, the Potency in assay [2] was 8.91 µM (active) and 7.69 µM (active); in assay [3], 7690 nM (active).

Take `COc1ccc(Cl)cc1C(=O)NCCc1ccc(S(=O)(=O)NC(=O)NC2CCCCC2)cc1`: the Potency result in assay [1], in assay [2], in assay [3] and in assay [4] was “inactive” each time.

`Cc1[nH]cnc1CN1CCc2c(c3ccccc3n2C)C1=O`: the Potency entry in assay [1], in assay [2], in assay [3] and in assay [4] was “inactive” in each case.

Consider `CCCNC(=O)NS(=O)(=O)c1ccc(Cl)cc1`, for which the Potency entry in assay [1], in assay [2], in assay [3] and in assay [4] was “inactive” each time.

With `O=C(O)CCCc1ccccc1`, the Potency result in assay [1], in assay [2], in assay [3] and in assay [4] was “inactive” throughout.

As for `O=C(O)COCCN1CCN(C(c2ccccc2)c2ccc(Cl)cc2)CC1` (stereo not given), the Potency result in assay [1], in assay [2], in assay [3] and in assay [4] was “inactive” throughout.

For the compound `CC1=NS(=O)(=O)c2cc(Cl)ccc2N1`, the Potency entry in assay [1], in assay [2], in assay [3] and in assay [4] was “inactive” throughout.

With `C=C(c1ccc(C(=O)O)cc1)c1cc2c(cc1C)C(C)(C)CCC2(C)C`, the Potency entry in assay [1], in assay [2], in assay [3] and in assay [4] was “inactive” throughout.

`CC(CN(C)C)CN1c2ccccc2CCc2ccccc21` (stereo not given): the Potency entry in assay [1], in assay [2], in assay [3] and in assay [4] was “inactive” throughout.

For the compound `Cc1cccc(Nc2ccncc2S(=O)(=O)NC(=O)NC(C)C)c1`, the Potency entry in assay [1], in assay [2], in assay [3] and in assay [4] was “inactive” each time.

In the case of `CC1(C)NC(=O)N(c2ccc([N+](=O)[O-])c(C(F)(F)F)c2)C1=O`, the Potency result in assay [1], in assay [2], in assay [3] and in assay [4] was “inactive” in each case.

As for `C[C@@H]1CC(=O)NN=C1c1ccc(NN=C(C#N)C#N)cc1`, the Potency result in assay [1], in assay [2], in assay [3] and in assay [4] was “inactive” in each case.

With `CN1CCC[C@@H]1Cc1c[nH]c2ccc(CCS(=O)(=O)c3ccccc3)cc12`, the Potency result in assay [1], in assay [2], in assay [3] and in assay [4] was “inactive” in each case.

On to `CN(C)CCc1c[nH]c2ccc(C[C@H]3COC(=O)N3)cc12`, for which the Potency result in assay [1], in assay [2], in assay [3] and in assay [4] was “inactive” throughout.

Turning to `COc1ccc2nc(S(=O)Cc3ncc(C)c(OC)c3C)[nH]c2c1` (stereo not given), the Potency entry in assay [1], in assay [2], in assay [3] and in assay [4] was “inactive” in each case.

On to `O=C(OC1C[C@H]2CC[C@@H](C1)[N+]21CCCC1)C(O)(c1ccccc1)c1ccccc1` (stereo not given in full), for which the Potency entry in assay [1], in assay [2], in assay [3] and in assay [4] was “inactive” throughout.

As to `CCC[C@H](N[C@@H](C)C(=O)N1[C@H](C(=O)O)C[C@@H]2CCCC[C@@H]21)C(=O)OCC`, the Potency result in assay [1], in assay [2], in assay [3] and in assay [4] was “inactive” throughout.

In the case of `COc1cc2c(N3CCN(C(=O)Nc4ccc(OC(C)C)cc4)CC3)ncnc2cc1OCCCN1CCCCC1`, the Potency result in assay [1], in assay [2], in assay [3] and in assay [4] was “inactive” each time.

Take `NC(=O)C(c1ccccc1)(c1ccccc1)[C@@H]1CCN(CCc2ccc3c(c2)CCO3)C1`: the Potency entry in assay [1], in assay [2], in assay [3] and in assay [4] was “inactive” throughout.

On to `O=C(O)c1ccc(-n2nc(-c3ccccc3O)nc2-c2ccccc2O)cc1`, for which the Potency result in assay [1], in assay [2], in assay [3] and in assay [4] was “inactive” in each case.

For `CCc1nn(CCCN2CCN(c3cccc(Cl)c3)CC2)c(=O)n1CCOc1ccccc1`, the Potency entry in assay [3] is “inactive”.

Turning to `NC12CC3CC(CC(C3)C1)C2`, the Potency result in assay [1], in assay [3] and in assay [4] was “inactive” each time.

Take `CO[C@@]12[C@H](COC(N)=O)C3=C(C(=O)C(C)=C(N)C3=O)N1C[C@@H]1N[C@@H]12`: the Potency entry in assay [1] and in assay [4] was “inactive” in each case.

For the compound `N=C(N)c1ccc(OCCCCCOc2ccc(C(=N)N)cc2)cc1`, the Potency in assay [2] is 38.5 µM (active).

As for `O=C(c1ccccc1)c1ccc2n1CCC2C(=O)O` (stereo not given), the Potency entry in assay [1], in assay [3] and in assay [4] was “inactive” each time.

Regarding `Cc1cc2c(C(C)C)c(O)c(O)c(C=O)c2c(O)c1-c1c(C)cc2c(C(C)C)c(O)c(O)c(C=O)c2c1O`, the Potency in assay [2] was 30.6 µM (active). For the same compound, the Potency result in assay [3] is “inactive”.

For `CC(S)C(=O)NCC(=O)O` (stereo not given), the Potency result in assay [1], in assay [3] and in assay [4] was “inactive” each time.

On to `CC(=O)N(O)CCCCCNC(=O)CCC(=O)N(O)CCCCCNC(=O)CCC(=O)N(O)CCCCCN`, for which the Potency entry in assay [1], in assay [3] and in assay [4] was “inactive” throughout.

For the compound `CCCC(CCC)C(=O)O`, the Potency result in assay [1] and in assay [4] was “inactive” throughout.
